The values that follow come from PubChem BioAssay (NCI).

Each structure is given as a SMILES string. This is part of a sample that, as a whole, favours compounds with a hit. Of some 83,000 tested, about 20% had one in any assay.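 Treatment: one concentration, 48 hours, 96-well format. Scoring: percent growth, with anything below 10 considered active.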 Values without a mark were called inactive. The source made the active and inactive calls.

Common to all, as to experiment: NCI-60 one-dose screen, 48 h (100 = growth as untreated, 0 = no growth, -100 = all killed)
Details in all cases: 10 µM unless noted

Experiment [1] relates to NCI-H23 lung.
Experiment [2] relates to NCI-H226 lung.
Experiment [3] has as its system HOP-62 NSCLC.
In experiment [4] the test system is NCI-H460 lung.
For experiment [5], the system named is HOP-92 NSCLC.
For experiment [6], the system named is NCI-H522 lung.
Experiment [7] relates to A549/ATCC NSCLC.
The test system of experiment [8] is 786-0 renal.
For experiment [9], the system named is COLO 205 colon.
Experiment [10] relates to DU-145 prostate.
The subject of experiment [11] is K-562 leukemia.
Experiment [12] deals with MALME-3M melanoma.
For experiment [13], the system named is MDA-MB-231 breast.
Experiment [14] deals with SF-268 CNS.
For experiment [15], the system named is SF-295 CNS.
Experiment [16] relates to SF-539 CNS.
Experiment [17] concerns UACC-257 melanoma.
The test system of experiment [18] is M14 melanoma.
The subject of experiment [19] is RXF 393 renal.

For the compound `Clc1nc(Cl)c2ncn(CC3(Cn4cnc5c(Cl)nc(Cl)nc54)COC3)c2n1`, the growth in experiment [1] was -70.2% (active); in [2], -81.3% (active); in experiment [3] it was -82.3% (active); in experiment [4] it was -65.5% (active); in [5], -91.9% (active); in experiment [6] it was -89.1% (active). The growth was -77% (active) in experiment [7]; -98.7% (active) in experiment [8]; -76.6% (active) in experiment [9]; -100% (active) in experiment [10]; -70.4% (active) in experiment [11]; -69.8% (active) in experiment [12]. The growth in experiment [13] was -88.9% (active); in [14], -73.7% (active); in experiment [15], -83.6% (active); in experiment [16], -93.4% (active); in experiment [17] it was -90.9% (active); in experiment [18], -92.7% (active).
Regarding `Cc1ccc2[nH]c(=O)cc(-n3nncc3COc3ccc(C=O)cc3)c2c1`, the growth in experiment [1] is 103%; in experiment [2] it was 90.3%; in [3] it was 101%; in experiment [4] it was 106%; in experiment [5] it was 95.6%; in experiment [6] it was 89.7%. Besides, the growth in experiment [7] was 103%; in experiment [8], 102%; in experiment [9] it was 128%; in [10] it was 105%; in experiment [12] it was 100%; in experiment [13], 101%. In addition, the growth is 102% in [14]; 104% in [15]; 99.4% in [16]; 116% in [17]; 103% in experiment [18].
With `COc1ccc(-c2nc(N/N=C/c3c[nH]c4ccccc34)nc(N3CCOCC3)c2C#N)cc1`, the growth in experiment [1] is 111%; in experiment [2], 105%; in experiment [3] it was 105%; in [4], 82.8%; in experiment [5] it was 69.1%; in experiment [6] it was 99.7%. In addition, the growth was 92.4% in experiment [7]; 45.9% in [8]; 78.5% in experiment [9]; 79.7% in [10]; 38% in [11]; 80.3% in experiment [12]. The growth in experiment [13] was 72.4%; in experiment [14] it was 95.5%; in experiment [15] it was 68.2%; in experiment [16] it was 67.6%; in [17] it was 21.4%; in experiment [18], 88.5%.
Regarding `COc1cc(C2CC(c3cccc(Nc4ccncc4)c3)=NN2c2ccccc2)cc(OC)c1OC` (stereo unspecified), the growth in [1] was 90%; in [2], 96%; in experiment [3], 59.6%; in [4] it was 4.66% (active); in experiment [5], 28.1%; in experiment [6], 77.3%. The growth in [7] is 44.9%; in experiment [8], 69.1%; in [9], -52.5% (active); in experiment [10], 45.4%; in experiment [11], 0.38% (active); in experiment [12], -77.7% (active). In addition, the growth in experiment [13] was 63.4%; in experiment [14], 64.7%; in experiment [15], 58.6%; in [16] it was 76.9%; in [17] it was -13.8% (active); in experiment [18], 58.9%.
Consider `COC(=O)CCCCCCCCC1(C)C=CC(C(C)O)=CC1` (stereo unspecified), for which the growth was 96.2% in [1]; 97% in experiment [2]; 101% in experiment [3]; 111% in [4]; 93.2% in [5]; 89% in experiment [6]. Moreover, the growth in [7] is 94%; in experiment [8], 108%; in experiment [9] it was 111%; in experiment [10], 110%; in experiment [11], 84.5%; in [12] it was 105%. Further, the growth in [13] was 110%; in experiment [19] it was 107%; in experiment [14] it was 105%; in experiment [15], 109%; in experiment [16], 112%; in experiment [17], 108%. In experiment [18], the growth was 110%.
With `CC1(C)CC[C@]2(C(=O)NCC#CCN3CCOCC3)CC[C@]3(C)C(=CC[C@@H]4[C@@]5(C)Cc6c([nH]c7ccccc67)C(C)(C)[C@@H]5CC[C@]43C)[C@@H]2C1`, the growth in experiment [1] is 95.9%; in [2], 95.1%; in experiment [3], 98.1%; in experiment [4] it was 90.1%; in experiment [5], 79.8%; in experiment [6] it was 85.2%. The growth in experiment [7] is 72%; in [8], 92.7%; in experiment [9], 30.5%; in experiment [10], 103%; in experiment [11] it was 65.3%; in experiment [12], 95%. The growth was 91.4% in experiment [13]; 98.6% in [19]; 87.7% in experiment [14]; 79.7% in experiment [15]; 107% in experiment [16]; 47.5% in experiment [17]. In experiment [18], the growth is 80.7%.
As for `COc1ccc(OC)c(/C=C/[C@H]2O[C@@H](C)[C@H](O)[C@@H]2O)c1`, the growth is 99.6% in experiment [1]; 96.1% in experiment [2]; 106% in experiment [3]; 106% in experiment [4]; 94.7% in experiment [5]; 91.7% in experiment [6]. The growth in experiment [7] is 99.4%; in experiment [9], 111%; in [10] it was 121%; in [11], 93%; in experiment [12], 96.7%; in experiment [13], 98.4%. For the same compound, the growth was 117% in [19]; 111% in [14]; 102% in [15]; 100% in experiment [16]; 104% in experiment [17]; 103% in [18].
Consider `CCCCCN1C=C/C(=C\C(=O)N(C)c2ccc(Br)cc2)c2ccccc21`, for which the growth in [1] was 87.3%; in experiment [2], 86.3%; in [3] it was 94.5%; in experiment [4], 105%; in experiment [5], 82.7%; in experiment [6], 82.1%. In addition, the growth was 95.2% in [7]; 98% in experiment [8]; 108% in experiment [9]; 104% in [10]; 76.5% in experiment [11]; 96.9% in experiment [12]. In addition, the growth in [13] is 101%; in experiment [19], 92.9%; in experiment [14] it was 96.2%; in experiment [15] it was 99.2%; in [16], 102%; in experiment [17], 95.1%. Moreover, the growth in experiment [18] was 104%.
